Experimental data reported in PubChem BioAssay (NCATS).
Results filed as inconclusive are left out. The source made the active and inactive calls. The call rests on the fitted dose curve; in most records, active means well fitted inhibition curve with a large enough effect; inconclusive means small, poorly fitted or top-dose-only effect; inactive means flat fitted curve, though single readings scatter.

Legend:
Assay in all cases: qHTS profiling for inhibitors of Plasmodium falciparum proliferation (AID 504749); further: nearly all actives have a fitted effect of over 60% in size
Conditions in all cases: P. falciparum in erythrocytes, SYBR Green DNA, 72 h; series mostly up to 28.7 µM
[1] = test system: DIV17
Procedure, shortened: (§1)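 Infected RBCs, 0.3% parasitemia/2.5% Hct final; cpd 72 h, 37 C, 5% CO2; lysis buffer with saponin/triton/SYBR Green I, o/n RT dark; FI 485/535; norm. to artemisinin (0.29 uM) and DMSO.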

[2] = test system: DIV30
Procedure, shortened: as §1

[3] = test system: Dd2
Procedure, shortened: as §1

[4] = test system: ECU
Procedure, shortened: as §1

[5] = test system: FAB9
Procedure, shortened: as §1

[6] = test system: GB4
Procedure, shortened: as §1

[7] = test system: HB3
Procedure, shortened: as §1

[8] = test system: ICS
Procedure, shortened: as §1

[9] = test system: JCK
Procedure, shortened: as §1

[10] = test system: N140
Procedure, shortened: as §1

[11] = test system: P93_24
Procedure, shortened: as §1

[12] = test system: P94_40
Procedure, shortened: as §1

[13] = test system: PAD
Procedure, shortened: as §1

[14] = test system: PC15
Procedure, shortened: as §1

[15] = test system: PC26
Procedure, shortened: as §1

[16] = test system: PC49
Procedure, shortened: as §1

[17] = test system: SC27B
Procedure, shortened: as §1

[18] = test system: TAB109
Procedure, shortened: as §1

[19] = test system: TAB113
Procedure, shortened: as §1

[20] = test system: TAB165
Procedure, shortened: as §1

Measured: Potency

CN1C(=O)COc2c(C(=O)NC3CN4CCC3CC4)cc(Cl)cc21 (stereo not given)
inactive: all assays above

NCCc1ccc(O)cc1
inactive: all assays above

O=C(O)CCCc1ccc(N(CCCl)CCCl)cc1
inactive: all assays above

O=C1Nc2ccc(Cl)cc2C(c2ccccc2)=NC1O (stereo not given)
inactive: all assays above

CNC(C)(C)Cc1ccccc1
inactive: all assays above

Clc1cccc(SC2CCNCC2)n1
inactive: all assays above

Nc1nc(N)nc(NC2CC2)n1
inactive: all assays above

C[C@]12CC[C@@H]3c4ccc(OC(=O)N(CCCl)CCCl)cc4CC[C@H]3[C@@H]1CC[C@@H]2O
inactive: all assays above

CN1C(=O)CCS(=O)(=O)C1c1ccc(Cl)cc1 (stereo not given)
inactive: all assays above

CCC1(CC)C(=O)C=CNC1=O
inactive: all assays above

O=c1oc2ccccc2c(O)c1Cc1c(O)c2ccccc2oc1=O
inactive: all assays above

Nc1ccccc1C(=O)O
inactive: all assays above

COP(=S)(OC)SCN1C(=O)c2ccccc2C1=O
inactive: all assays above
